# According to PubChem BioAssay (NCATS):
# Where “and” joins values, the source holds several entries; their conditions need not be identical. Equal values may be shown once. Unmarked numbers belong to inactive results. Records with an inconclusive call do not appear. Entries that show only a call come without a potency. Calls of active or inactive are those of the source. Unless noted, calls come from the whole dose curve; as a rule, active = well fitted curve in the direction sought with a large enough effect; inconclusive = small, poorly fitted or top-dose-only effect, or another doubt; inactive = no such curve, though single readings can be large; an effect the other way counts as inactive or inconclusive.
# Experiments:
# [1] = molecular target: Cytochrome P450 1A2 (Homo sapiens) (UniProt P05177); test: p450-cyp1a2 (AID 410; calls by dose curve; note: potency is the fitted concentration of half-maximal effect)
# Outline: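 20nM CYP1A2, 100uM Luciferin-ME (=Km), 100mM KPO4; cpd 10 min RT; +NADPH regen, 60 min RT; stop/detect 20 min; luminescence. Normalized to furafylline 57 uM = full inhibition.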
# [2] = molecular target: Glucocorticoid receptor (Homo sapiens) (UniProt P04150); test: GR-GFP Redistribution (AID 450;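 active = compounds whose dose series gives a full or clear partial fitted curve of increased nuclear translocation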; note: potency is the fitted concentration of half-maximal effect); conditions: U2OS GR-GFP nuclear translocation, laser cytometry, 2 h
# [3] = molecular target: Glucocorticoid receptor (Homo sapiens) (UniProt P04150); test: GR-EFC Redistribution (AID 451; calls by dose curve; note: potency is the fitted concentration of half-maximal effect); conditions: CHO-K1 GR-EFC translocation, beta-gal luminescence, 2 h
# Outline: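 CHO-K1 cells stably expressing nuclear-localized β-gal enzyme acceptor and GR fused C-terminally to the enzyme donor fragment; ligand-driven nuclear translocation restores β-gal by complementation. Compounds titrated up to 46 uM final, 2 h at 37 °C; luminescence read.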
# [4] = molecular target: Mitogen-activated protein kinase 10 (Mus musculus) (UniProt Q61831); test: JNK3 AlphaScreen Assay (AID 530; active = well fitted curve in either direction with a large enough effect, not every such curve was filed as active;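 note: kinase came from lysate of stimulated human HepG2 cells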; note: potency is the fitted concentration of half-maximal effect;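 for activity change, negative = inhibition: signal reports phosphorylation of biotinylated GST-cJun 1-79 at Ser73 with 10 µM ATP; series mostly up to about 57 µM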)
# Outline: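 Biotinylated GST-cJun(1-79) served as substrate for JNK3 in HepG2 lysates stimulated with IL-1beta and TNF-alpha. ATP was 10 uM final, pH 7.6. Ser73 phosphorylation was quantified by AlphaScreen (680 nm excitation).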
# [5] = molecular target: 3',5'-cyclic-AMP phosphodiesterase 4B (Homo sapiens) (UniProt Q07343); test: qHTS Assay for Inhibitors of PDE-IV (AID 607; active = well fitted activation curve with a large enough effect in the main read-out, with a control signal flat, not every such curve was filed as active)
# Outline: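 Cell-based read-out of cAMP via a modified cyclic nucleotide-gated channel and membrane potential dye (535/590 nm) in HEK293 cells expressing PDE4 endogenously. Compounds tested up to 22.9 uM final; 100 uM RO 20-1724 reference.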
# [6] = molecular target: Guanine nucleotide-binding protein G(i) subunit alpha-1 (Homo sapiens) (UniProt P63096); test: qHTS Assay for Inhibitors of RGS12 GoLoco Motif Activity (Green Fluorophore) (AID 879);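 note: negative values mean loss of peptide binding seen as reduced polarization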
# Outline: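 A drop in FITC polarization marked displacement of the FITC-tagged RGS12 GoLoco peptide (10 nM) from Gαi1 (50 nM). Compounds were incubated 10 min at room temperature in Tris pH 7.5 buffer containing 150 mM NaCl, 0.1 mM GDP and 0.05% NP40; unlabeled peptide titration served as control.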
# [7] = molecular target: Cytochrome P450 2C9 (Homo sapiens) (UniProt P11712); test: qHTS Assay for Inhibitors and Substrates of Cytochrome P450 2C9 (AID 883); note: potency is the fitted concentration of half-maximal effect; nearly all actives have a fitted effect of over 60% in size
# Outline: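 Human CYP2C9 (10nM) hydroxylated Luciferin-H (100uM, at its KM) to luciferin in 25mM KPO4. Compound was preincubated 10 min at 37C, then NADPH regeneration started a 60 min reaction at 37C. Luminescence was read after detection reagent, normalized to 57uM sulphaphenazole.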
# [8] = molecular target: Cytochrome P450 3A4 (Homo sapiens) (UniProt P08684); test: qHTS Assay for Activators of Cytochrome P450 3A4 (AID 885); note: nearly all actives have a fitted effect of over 65% in size
# Outline: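 Luminescent readout of luciferin formed from 25 uM Luciferin-PPXE (KM level) by 20 nM CYP3A4 in 200 mM KPO4, with 60 min NADPH-driven reaction at room temperature after 10 min compound exposure. Ketoconazole (57 uM) defined 100% inhibition.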
# [9] = molecular target: Cytochrome P450 2C19 (Homo sapiens) (UniProt P33261); test: qHTS Assay for Inhibitors and Substrates of Cytochrome P450 2C19 (AID 899); note: nearly all actives have a fitted effect of over 60% in size; note: potency is the fitted concentration of half-maximal effect
# Outline: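 Human CYP2C19 (5nM) with Luciferin-H EGE at 10uM (its KM) in 50mM KPO4 was preincubated with compound for 10 min at 37C. NADPH regeneration started a 60 min 37C reaction. Luciferin was read by luminescence, normalized to 57uM ketoconazole.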
# [10] = molecular target: Muscarinic acetylcholine receptor M1 (Rattus norvegicus) (UniProt P08482); test: qHTS Assay for Antagonists of Acetylcholine Muscarinic M1 Receptor: Measurement of IP-One Response (AID 944); note: potency is the fitted concentration of half-maximal effect; nearly all actives have a fitted effect of over 75% in size
# Outline: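 Read-out: HTRF competition between d2-IP1 and Eu-cryptate anti-IP1 antibody, emission 620 and 665 nm. Stimulus was carbachol, EC80 (200 nM), for 30 min in M1-CHO cells (rat receptor), after 10 min compound pre-treatment.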
# [11] = molecular target: Pyruvate kinase (Leishmania mexicana) (UniProt Q27686); test: qHTS Validation Assay for Inhibitors of Leishmania Mexicana Pyruvate Kinase (AID 945); note: potency is the fitted concentration of half-maximal effect
# Outline: (§1)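 LmPYK E451W 0.2 nM; 0.5 mM PEP, 0.1 mM ADP, 7 mM MgCl2, 50 mM KCl, imidazole pH 7.2, 0.01% Tween 20, 0.05% BSA; 1 h RT; PKLight luminescence; DMSO-normalized.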
# [12] = molecular target: Pyruvate kinase PKM (Homo sapiens) (UniProt P14618); test: qHTS Assay for Activators of Human Muscle Pyruvate Kinase (AID 954; active = well fitted curve in the direction sought with a large enough effect, not every such curve was filed as active)
# Outline: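 ATP production by PKM2 detected via luciferase luminescence after 1 h room-temperature reaction (0.1 nM enzyme, PEP at Km 0.5 mM, ADP 0.1 mM, pH 7.2 imidazole buffer). Inhibition scaled to no-enzyme control; activation referenced to 0.3 nM enzyme wells.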
# [13] = molecular target: Pyruvate kinase PKM (Homo sapiens) (UniProt P14618); test: qHTS Assay for Inhibitors of Human Muscle Pyruvate Kinase (AID 958); conditions: purified human PKM enzyme activity
# Outline: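 Luminescence from a luciferase ATP-detection/stop reagent reported PKM2 activity. Reactions contained 0.1 nM purified human enzyme, 0.5 mM PEP, 0.1 mM ADP and 7 mM MgCl2 at pH 7.2, run 1 h at RT.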
# [14] = molecular target: Pyruvate kinase (Leishmania mexicana) (UniProt Q27686); test: qHTS Validation Assay for Activators of Leishmania Mexicana Pyruvate Kinase (AID 959)
# Outline: as §1
# [15] = molecular target: Alpha-galactosidase A (Homo sapiens) (UniProt P06280); test: Counterscreen for Glucocerebrosidase Inhibitors: qHTS Assay for Human alpha-Galactosidase at pH 4.5 (AID 992)
# Outline: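 Fluorogenic 1536-well qHTS at pH 4.5 (citrate, Tween-20): 2 nM enzyme, 80 uM 4-MU-alpha-galactoside, 20 min room temperature, NaOH/glycine stop. Titration 0.7 nM to 77 uM, data normalized to no-enzyme and full-activity controls, Hill-fitted AC50.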
# [16] = molecular target: alpha-glucosidase (Oryza sativa, rice) (UniProt Q653V4); test: Counterscreen for Glucocerebrosidase Inhibitors: qHTS Assay for Rice alpha-Glucosidase at pH 5.0 (AID 997)
# Outline: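 Endpoint fluorogenic assay at pH 5.0: compounds (0.7 nM to 77 uM) titrated against 4 nM rice enzyme and 400 uM 4-MU-alpha-glucoside for 20 min at room temperature; NaOH/glycine stop, read ex 365/em 440 nm, Hill-fitted AC50.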
# [17] = molecular target: DNA dC->dU-editing enzyme APOBEC-3G (Homo sapiens) (UniProt Q9HC16); test: qHTS for inhibitors of Vif-A3G interactions: Validation (AID 588379); note: potency is the fitted concentration of half-maximal effect
# Outline: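 Yellow fluorescence (Ex 488, Em 500-530) of Vif-coexpressing HeLa A3G-eYFP cells, scanned by Acumen cytometer, reports blocked A3G degradation. Cells plated at 700/well overnight at 37 deg C before compound addition, then a further overnight compound incubation at 37 deg C.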
# [18] = system: Zika virus NS2B-NS3 protease; test: Primary screen GU AMC qHTS for Zika virus inhibitors (AID 1347154); note: nearly all actives have a fitted effect of over 70% in size
# Outline: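 Unlinked Zika NS2B hydrophilic domain/NS3 protease domain noncovalent complex (25 nM final) in 10 mM Tris-HCl pH 8.0, 0.01% Tween 20, with AMC peptide substrate. Fluorescence (ex 340, em 450 nm) change over 15 min, room temperature; percent inhibition fitted to 4-parameter Hill equation.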
# [19] = Counterscreen qHTS for small molecule stabilizers of the endoplasmic reticulum resident proteome: GLuc-NoTag assay (AID 1508627); note: potency is the fitted concentration of half-maximal effect; for activity change, negative = inhibition: series mostly up to about 76 µM
# Outline: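 Secreted GLuc lacking the SERCaMP modification is measured in SH-SY5Y cells exposed to compound for 19 h and then to thapsigargin (100 nM, 4 h) to deplete ER calcium; hits retested at 11 concentrations, up to 76.6 uM.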
# [20] = Cell Viability qHTS for small molecule stabilizers of the endoplasmic reticulum resident proteome (AID 1508629); conditions: cell viability counter-screen, 100 nM thapsigargin for final 4 h;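 note: compound exposure about 46 h in total before the viability read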; note: potency is the fitted concentration of half-maximal effect;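 for max response: human SH-SY5Y neuroblastoma cells carrying the GLuc-SERCaMP reporter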
# [21] = Primary qHTS for small molecule stabilizers of the endoplasmic reticulum resident proteome: Secreted ER Calcium Modulated Protein (SERCaMP) assay (AID 1508630)
# Outline: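 The SH-SY5Y reporter protocol was run at 3 concentrations up to 38.3 uM (primary) or 11 concentrations (follow-up): 16 h compound, 100 nM thapsigargin for 4 h, then extracellular luciferase luminescence.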
# [22] = molecular target: Cytochrome P450 3A4 (Homo sapiens) (UniProt P08684); test: qHTS Assay for Inhibitors and Substrates of Cytochrome P450 3A4 (AID 884); note: potency is the fitted concentration of half-maximal effect; nearly all actives have a fitted effect of over 50% in size
# Outline: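 Luminescent readout of luciferin produced by CYP3A4 (20 nM) dealkylation of Luciferin-PPXE, 25 uM (its KM). NADPH-driven reaction ran 60 min at RT after 10 min compound preincubation; data scaled to 57 uM ketoconazole as 100% inhibition.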
# [23] = Confirmatory qHTS for small molecule stabilizers of the endoplasmic reticulum resident proteome: Secreted ER Calcium Modulated Protein (SERCaMP) assay (AID 1508628); note: series mostly up to about 76 µM; nearly all actives have a fitted effect of over 40% in size
# Outline: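 GLuc-SERCaMP-expressing SH-SY5Y cells, pretreated 16 h with compound, are challenged with thapsigargin to empty ER calcium stores; after 4 h, coelenterazine is added directly to the medium and luminescence is imaged.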
# [24] = molecular target: Ubiquitin carboxyl-terminal hydrolase 1 (Homo sapiens) (UniProt O94782); test: Inhibitors of USP1/UAF1: Pilot qHTS (AID 504865);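 note: rhodamine fluorescence freed from ubiquitin-rhodamine substrate followed over time; top concentration of the series differs between compounds; nearly all actives have a fitted effect of over 35% in size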
# Outline: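 1nM USP1/UAF1 + cpd, 15 min RT; start w/ Ub-Rho 150nM final; kinetic FL 480/540 nm, 6 reads q60 s. Buffer 50mM HEPES pH 7.8, 0.5mM EDTA, 1mM TCEP, 0.01% Tween-20, 0.1 mg/ml BSA.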
# Sequence of Cytochrome P450 1A2 (Homo sapiens) (P05177 whole entry, looked up): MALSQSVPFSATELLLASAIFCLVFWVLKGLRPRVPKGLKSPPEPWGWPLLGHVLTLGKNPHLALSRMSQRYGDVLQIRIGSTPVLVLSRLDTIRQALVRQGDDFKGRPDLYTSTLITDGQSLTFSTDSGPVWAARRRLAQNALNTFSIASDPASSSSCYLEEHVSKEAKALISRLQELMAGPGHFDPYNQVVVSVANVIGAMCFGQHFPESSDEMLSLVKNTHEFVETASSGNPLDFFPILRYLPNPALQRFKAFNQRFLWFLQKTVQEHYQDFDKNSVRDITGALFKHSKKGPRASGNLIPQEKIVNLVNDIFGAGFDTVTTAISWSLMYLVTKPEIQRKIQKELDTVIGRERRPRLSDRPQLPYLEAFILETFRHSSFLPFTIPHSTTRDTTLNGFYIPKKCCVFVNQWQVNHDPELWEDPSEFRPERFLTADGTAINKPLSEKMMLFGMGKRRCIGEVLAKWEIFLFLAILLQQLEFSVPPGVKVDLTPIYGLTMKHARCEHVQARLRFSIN
# Sequence of Cytochrome P450 3A4 (Homo sapiens) (P08684 whole entry, looked up): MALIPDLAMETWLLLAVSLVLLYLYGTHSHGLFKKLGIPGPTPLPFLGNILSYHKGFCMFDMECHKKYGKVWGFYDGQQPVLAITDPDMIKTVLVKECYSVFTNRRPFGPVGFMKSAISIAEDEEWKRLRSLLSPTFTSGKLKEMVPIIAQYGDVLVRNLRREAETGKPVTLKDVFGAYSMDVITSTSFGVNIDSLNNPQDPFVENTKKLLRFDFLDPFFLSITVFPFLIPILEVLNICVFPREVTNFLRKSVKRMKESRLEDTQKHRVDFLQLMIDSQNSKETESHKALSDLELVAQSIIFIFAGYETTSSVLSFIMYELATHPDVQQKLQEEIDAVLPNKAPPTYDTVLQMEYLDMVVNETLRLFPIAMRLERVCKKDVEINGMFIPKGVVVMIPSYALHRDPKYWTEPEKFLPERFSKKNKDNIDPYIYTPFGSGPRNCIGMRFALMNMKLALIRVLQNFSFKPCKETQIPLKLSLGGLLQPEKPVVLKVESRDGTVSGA
# Sequence of Glucocorticoid receptor (Homo sapiens) (P04150 whole entry, looked up, the tested form may be a part): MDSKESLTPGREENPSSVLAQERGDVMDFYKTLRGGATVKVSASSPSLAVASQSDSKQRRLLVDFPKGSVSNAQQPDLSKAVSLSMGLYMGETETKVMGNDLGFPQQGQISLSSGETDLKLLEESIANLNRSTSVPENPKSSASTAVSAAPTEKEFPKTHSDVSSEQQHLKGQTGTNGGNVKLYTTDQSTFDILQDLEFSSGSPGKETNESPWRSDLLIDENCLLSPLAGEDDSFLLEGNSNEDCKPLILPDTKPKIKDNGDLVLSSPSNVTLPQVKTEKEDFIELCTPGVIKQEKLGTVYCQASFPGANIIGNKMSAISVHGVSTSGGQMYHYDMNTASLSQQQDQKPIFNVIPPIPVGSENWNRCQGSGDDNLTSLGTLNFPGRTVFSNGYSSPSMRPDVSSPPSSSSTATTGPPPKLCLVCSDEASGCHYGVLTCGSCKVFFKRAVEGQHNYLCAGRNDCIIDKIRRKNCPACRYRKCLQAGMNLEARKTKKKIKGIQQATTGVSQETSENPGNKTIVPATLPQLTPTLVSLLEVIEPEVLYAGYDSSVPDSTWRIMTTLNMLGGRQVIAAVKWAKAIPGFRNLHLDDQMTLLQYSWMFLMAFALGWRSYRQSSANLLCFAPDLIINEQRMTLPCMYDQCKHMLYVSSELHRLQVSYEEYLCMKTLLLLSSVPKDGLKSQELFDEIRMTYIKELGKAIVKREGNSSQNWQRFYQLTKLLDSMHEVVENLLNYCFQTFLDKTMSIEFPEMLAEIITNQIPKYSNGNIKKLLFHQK
# Sequence of DNA dC->dU-editing enzyme APOBEC-3G (Homo sapiens) (Q9HC16 whole entry, looked up): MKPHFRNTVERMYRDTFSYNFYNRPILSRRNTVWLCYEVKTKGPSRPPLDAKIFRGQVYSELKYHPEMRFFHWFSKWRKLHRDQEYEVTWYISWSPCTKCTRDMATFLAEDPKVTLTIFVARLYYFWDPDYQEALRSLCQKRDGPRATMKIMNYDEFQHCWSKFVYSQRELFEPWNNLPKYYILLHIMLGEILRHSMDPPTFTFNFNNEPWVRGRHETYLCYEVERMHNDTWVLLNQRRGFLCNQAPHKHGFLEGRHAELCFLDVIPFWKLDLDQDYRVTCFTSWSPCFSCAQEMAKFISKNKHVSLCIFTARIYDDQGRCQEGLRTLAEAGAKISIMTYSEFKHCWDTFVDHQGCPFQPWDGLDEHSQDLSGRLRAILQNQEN
# Sequence of Pyruvate kinase (Leishmania mexicana) (Q27686 2-499 E452W): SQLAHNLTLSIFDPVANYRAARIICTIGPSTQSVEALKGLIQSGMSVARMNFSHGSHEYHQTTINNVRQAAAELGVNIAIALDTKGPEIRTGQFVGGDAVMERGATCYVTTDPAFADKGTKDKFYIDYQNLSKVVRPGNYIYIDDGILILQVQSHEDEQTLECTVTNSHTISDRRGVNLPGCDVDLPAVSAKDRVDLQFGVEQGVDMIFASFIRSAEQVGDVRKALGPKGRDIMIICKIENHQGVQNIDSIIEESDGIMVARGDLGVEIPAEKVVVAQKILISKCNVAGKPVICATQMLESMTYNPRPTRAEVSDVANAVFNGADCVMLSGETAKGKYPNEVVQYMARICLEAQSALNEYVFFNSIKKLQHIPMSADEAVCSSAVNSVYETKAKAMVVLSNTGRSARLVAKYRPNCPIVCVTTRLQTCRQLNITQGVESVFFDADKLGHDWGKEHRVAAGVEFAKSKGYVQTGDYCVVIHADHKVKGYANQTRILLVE
# Sequence of 3',5'-cyclic-AMP phosphodiesterase 4B (Homo sapiens) (Q07343 whole entry, looked up): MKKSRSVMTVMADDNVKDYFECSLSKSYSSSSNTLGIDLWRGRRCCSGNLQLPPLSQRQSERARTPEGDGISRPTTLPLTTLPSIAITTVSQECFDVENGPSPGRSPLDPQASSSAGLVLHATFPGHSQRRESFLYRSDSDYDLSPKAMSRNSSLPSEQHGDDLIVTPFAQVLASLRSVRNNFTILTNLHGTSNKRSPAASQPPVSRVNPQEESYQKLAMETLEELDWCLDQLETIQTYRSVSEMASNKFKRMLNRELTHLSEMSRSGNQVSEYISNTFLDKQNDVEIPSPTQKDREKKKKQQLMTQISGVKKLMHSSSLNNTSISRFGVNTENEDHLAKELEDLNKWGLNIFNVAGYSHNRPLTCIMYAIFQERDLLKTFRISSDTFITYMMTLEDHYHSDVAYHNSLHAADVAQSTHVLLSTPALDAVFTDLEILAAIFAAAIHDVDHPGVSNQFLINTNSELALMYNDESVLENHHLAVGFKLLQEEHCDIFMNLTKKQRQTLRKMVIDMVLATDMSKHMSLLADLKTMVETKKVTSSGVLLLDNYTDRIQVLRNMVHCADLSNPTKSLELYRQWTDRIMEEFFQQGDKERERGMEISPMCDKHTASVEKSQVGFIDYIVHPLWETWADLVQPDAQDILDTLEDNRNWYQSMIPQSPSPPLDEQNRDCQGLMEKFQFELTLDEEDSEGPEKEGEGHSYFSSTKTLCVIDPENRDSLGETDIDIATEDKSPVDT
# Sequence of Cytochrome P450 2C19 (Homo sapiens) (P33261 whole entry, looked up): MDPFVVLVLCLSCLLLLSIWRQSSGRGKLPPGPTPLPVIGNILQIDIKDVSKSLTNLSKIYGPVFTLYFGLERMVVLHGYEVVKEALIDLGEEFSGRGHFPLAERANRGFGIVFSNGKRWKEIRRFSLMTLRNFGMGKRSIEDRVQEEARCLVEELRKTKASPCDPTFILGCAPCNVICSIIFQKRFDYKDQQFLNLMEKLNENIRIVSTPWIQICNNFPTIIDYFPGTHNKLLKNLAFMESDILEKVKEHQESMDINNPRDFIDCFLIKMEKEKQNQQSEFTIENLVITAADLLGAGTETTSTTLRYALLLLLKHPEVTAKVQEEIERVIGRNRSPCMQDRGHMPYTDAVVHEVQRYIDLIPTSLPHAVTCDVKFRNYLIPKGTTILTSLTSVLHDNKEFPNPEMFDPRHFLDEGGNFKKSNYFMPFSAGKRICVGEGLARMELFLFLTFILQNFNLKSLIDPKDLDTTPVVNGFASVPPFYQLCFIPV
# Sequence of Pyruvate kinase PKM (Homo sapiens) (P14618 whole entry, looked up): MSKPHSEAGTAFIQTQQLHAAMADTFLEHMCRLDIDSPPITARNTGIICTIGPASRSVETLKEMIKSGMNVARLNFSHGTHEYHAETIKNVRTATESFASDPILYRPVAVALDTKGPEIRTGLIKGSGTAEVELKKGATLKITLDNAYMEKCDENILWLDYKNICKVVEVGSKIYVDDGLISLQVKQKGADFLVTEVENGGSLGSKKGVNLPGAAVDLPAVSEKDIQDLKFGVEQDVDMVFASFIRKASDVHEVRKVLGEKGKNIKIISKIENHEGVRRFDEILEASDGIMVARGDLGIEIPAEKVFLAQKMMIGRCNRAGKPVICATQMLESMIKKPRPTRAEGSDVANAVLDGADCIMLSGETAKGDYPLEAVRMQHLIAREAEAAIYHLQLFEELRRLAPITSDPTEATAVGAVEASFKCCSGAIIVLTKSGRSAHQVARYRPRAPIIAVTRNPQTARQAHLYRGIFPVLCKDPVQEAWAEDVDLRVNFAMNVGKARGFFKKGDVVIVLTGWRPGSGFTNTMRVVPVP
# Sequence of Muscarinic acetylcholine receptor M1 (Rattus norvegicus) (P08482 whole entry, looked up): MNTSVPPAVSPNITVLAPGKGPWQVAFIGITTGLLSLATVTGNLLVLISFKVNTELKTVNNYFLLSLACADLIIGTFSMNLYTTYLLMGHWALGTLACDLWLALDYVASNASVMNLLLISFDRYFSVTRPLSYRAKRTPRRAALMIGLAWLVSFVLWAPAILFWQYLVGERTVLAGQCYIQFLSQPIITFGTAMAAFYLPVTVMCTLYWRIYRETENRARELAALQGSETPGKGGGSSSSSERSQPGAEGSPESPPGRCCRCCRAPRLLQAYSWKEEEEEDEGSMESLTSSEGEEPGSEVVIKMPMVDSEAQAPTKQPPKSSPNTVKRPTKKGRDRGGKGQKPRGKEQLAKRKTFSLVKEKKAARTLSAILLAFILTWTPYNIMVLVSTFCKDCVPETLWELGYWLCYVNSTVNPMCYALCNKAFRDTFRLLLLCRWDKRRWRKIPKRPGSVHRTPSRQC
structure (smiles),measurement,setting,value
CN(C)c1ccc(/C=C2/C(=O)Nc3ccccc32)cc1,Potency,[1],398 nM (active) and 100 nM (active)
same,Potency,[2],> 46 µM
same,Potency,[3],> 46 µM
same,Potency,[4],5.01 µM (active)
same,Potency,[5],inactive
same,outcome,[6],inactive
same,Potency,[7],5.01 µM (active)
same,Potency,[8],inactive
same,Potency,[9],20 µM (active)
same,Potency,[10],14.1 µM (active)
same,Potency,[11],3.16 µM (active)
same,outcome,[12],inactive
same,Potency,[13],3.16 µM (active)
same,Potency,[14],inactive
same,outcome,[15],inactive
same,outcome,[16],inactive
same,Potency,[17],26.6 µM (active)
same,Potency,[18],inactive
same,Potency,[19],35.5 µM (active)
same,max response,[20],8.84%
CC(=O)OCOC(=O)CN(CC(=O)OCOC(C)=O)c1ccccc1OCCOc1ccccc1N(CC(=O)OCOC(C)=O)CC(=O)OCOC(C)=O,Potency,[18],inactive
same,Potency,[21],inactive
COc1cccc(CCc2ccccc2OCC[C@@H]2C[C@@H](O)CN2C)c1,Potency,[22],3.16 µM (active)
same,Potency,[8],inactive
same,Potency,[18],inactive
same,Potency,[23],inactive
same,Potency,[20],15.8 µM (active)
CCOC(=O)c1c(C)[nH]c2ccc3c(c12)CN1CCc2cc(OC)ccc2[C@@H]1O3,Potency,[1],158 nM (active)
same,Potency,[2],> 46 µM
same,Potency,[3],> 46 µM
same,Potency,[4],inactive
same,Potency,[8],inactive
same,Potency,[9],inactive
same,Potency,[24],inactive
same,Potency,[17],inactive
same,Potency,[18],inactive
same,Potency,[23],inactive
N[C@](CC1c2ccccc2Oc2ccccc21)(C(=O)O)[C@H]1C[C@@H]1C(=O)O,Potency,[18],inactive
same,Potency,[21],inactive
CC(N)(C(=O)O)c1ccc(P(=O)(O)O)cc1 (stereo not drawn),Potency,[18],inactive
same,Potency,[21],inactive
CCCCCCCC/C=C\C/C=C\C/C=C\CCCC(=O)NCCO,"activity change, negative = inhibition",[18],9.89% [at 6.83 µM]
same,"activity change, negative = inhibition",[21],-21.6% [at 3.88 µM]
CC(C)ON(C(C(=O)NO)C(C)C)S(=O)(=O)c1ccc(-c2ccccc2)cc1 (stereo not drawn),Potency,[18],inactive
same,Potency,[19],inactive
same,Potency,[20],12.6 µM (active)
C1CCC(NC(=NC2C3CC4CC(C3)CC2C4)N2CCOCC2)CC1 (stereo not drawn),Potency,[18],inactive
same,Potency,[21],inactive
